Data on eleven compounds can be found in PubChem BioAssay.

Assay [1] can be described thus: compounds binding Alexa647 anti-His antibody – biochemical, small-molecule microarray, 635 nm fluorescence, artefact control for SMM control protein annotation, primary screen (AID 1128).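 Further: score merges feature fluorescence with signal-to-noise for each printed compound spot.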 Conditions: higher = more signal.
For assay [2], the system named is Human papillomavirus type 1a E7 protein (residues 1-88). In words: HPV1a E7 small-molecule binders, primary screen, biochemical, small-molecule microarray, residues 1-88, 635 nm (AID 1129). Conditions: small-molecule microarray binding, fluorescence 635 nm; higher = more signal.
Assay [3] deals with Focal adhesion kinase 1 (Homo sapiens) (UniProt Q05397). In words: PTK2 protein binding on printed compound slides – biochemical, small-molecule microarray, 635/667 nm fluorescence, BSA, DTT, primary screen (AID 1130).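 Further: composite of spot emission at 667 nm and signal to noise over triplicate slides.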 The following applies: 635 nm fluorescence, higher = more signal.
Assay [4] concerns Fibrinogen (Alexa647-labelled). In words: Alexa647-fibrinogen binding to printed small molecules – biochemical, small-molecule microarray, 635/667 nm fluorescence, artefact control for SMM control-protein annotation, profiling panel (AID 1131).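 Further: z-score merges 667 nm fluorescence with per-spot signal-to-noise over triplicate slides.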 The following applies: fibrinogen-A647 binding fluorescence, higher = more signal.
For assay [5], the target named is Follistatin (Homo sapiens) (UniProt P19883). In words: FST protein binding to printed compounds – biochemical, small-molecule microarray, 635/667 nm fluorescence, primary screen (AID 1132). Conditions: 635 nm fluorescence, higher = more signal.
The target of assay [6] is Fibroblast growth factor 2 (Homo sapiens) (UniProt P09038). The experiment in a line: basic fibroblast growth factor binding to printed compounds – biochemical, small-molecule microarray, 635/667 nm fluorescence, primary screen (AID 1133). The following applies: FGF2, fluorescence 635/667, higher = more signal.
Assay [7] is described as follows: JC-1 mitochondrial potential readout, lung cancer cells – cell-based, A549, JC-1 fluorescence, basal, 24 h, 100 nL, profiling panel (AID 1138).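 Further: A549 lung adenocarcinoma cells under basal conditions with no added stimulus; test concentration not given here.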 Conditions: higher = more signal.
In the next assay the test system is Lefty1. In words: Lefty1 protein binding to printed compounds – biochemical, small-molecule microarray, 635/667 nm fluorescence, primary screen (AID 1139). Conditions: fluorescence 635/667, higher = more signal.
In assay [8] the test system is wheat germ agglutinin (Triticum aestivum), Alexa647-labelled. The experiment in a line: Alexa647-WGA lectin binding to printed small molecules – biochemical, small-molecule microarray, 635/667 nm fluorescence, artefact control for SMM control-protein annotation, profiling panel (AID 1140).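 Further: score merges 667 nm feature emission with signal to noise over triplicate slides.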 The following applies: WGA-A647 binding, 635 nm fluorescence, higher = more signal.

Assay [9] deals with Luciferin 4-monooxygenase (Photinus pyralis) (UniProt P08659). In words: inhibition of purified Photinus pyralis luciferase – biochemical, luminescence, purified enzyme, 2006 set, primary screen (AID 1141).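 Further: cell-free assay with purified firefly luciferase at 100 ng per well in PBS; test concentration not given here.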 Conditions: purified firefly luciferase, SteadyGlo luminescence, 30 min; higher = more signal, called active from +8 up or from −8 down.

Activity calls are given as the source filed them.

Sequence of Focal adhesion kinase 1 (Homo sapiens) (Q05397 whole entry, looked up): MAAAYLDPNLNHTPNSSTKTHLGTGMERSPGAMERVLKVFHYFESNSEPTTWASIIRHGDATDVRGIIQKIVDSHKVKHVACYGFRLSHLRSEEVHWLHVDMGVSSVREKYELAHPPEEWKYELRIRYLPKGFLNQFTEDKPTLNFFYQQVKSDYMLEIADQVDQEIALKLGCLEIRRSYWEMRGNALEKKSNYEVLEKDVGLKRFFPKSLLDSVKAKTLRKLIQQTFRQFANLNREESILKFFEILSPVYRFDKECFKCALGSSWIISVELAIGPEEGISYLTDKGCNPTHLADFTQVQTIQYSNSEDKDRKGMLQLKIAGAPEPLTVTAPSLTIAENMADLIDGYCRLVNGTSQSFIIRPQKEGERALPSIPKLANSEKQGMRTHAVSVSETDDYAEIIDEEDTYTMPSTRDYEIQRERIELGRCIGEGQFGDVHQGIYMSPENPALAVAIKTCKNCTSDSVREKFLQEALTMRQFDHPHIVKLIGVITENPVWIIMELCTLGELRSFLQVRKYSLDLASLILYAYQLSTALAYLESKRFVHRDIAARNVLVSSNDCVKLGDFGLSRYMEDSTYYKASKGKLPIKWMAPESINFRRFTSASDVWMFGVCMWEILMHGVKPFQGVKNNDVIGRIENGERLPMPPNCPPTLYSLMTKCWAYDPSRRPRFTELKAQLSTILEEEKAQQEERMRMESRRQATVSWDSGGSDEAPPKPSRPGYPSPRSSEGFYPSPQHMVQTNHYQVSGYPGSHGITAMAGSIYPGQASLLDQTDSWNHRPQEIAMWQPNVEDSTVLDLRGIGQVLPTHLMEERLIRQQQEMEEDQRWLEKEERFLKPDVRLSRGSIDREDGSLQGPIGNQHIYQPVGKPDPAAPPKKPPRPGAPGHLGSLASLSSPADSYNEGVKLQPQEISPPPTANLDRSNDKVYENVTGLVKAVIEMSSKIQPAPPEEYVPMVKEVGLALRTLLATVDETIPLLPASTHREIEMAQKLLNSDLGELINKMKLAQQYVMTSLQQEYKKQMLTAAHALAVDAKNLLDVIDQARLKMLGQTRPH
Sequence of Luciferin 4-monooxygenase (Photinus pyralis) (P08659 whole entry, looked up): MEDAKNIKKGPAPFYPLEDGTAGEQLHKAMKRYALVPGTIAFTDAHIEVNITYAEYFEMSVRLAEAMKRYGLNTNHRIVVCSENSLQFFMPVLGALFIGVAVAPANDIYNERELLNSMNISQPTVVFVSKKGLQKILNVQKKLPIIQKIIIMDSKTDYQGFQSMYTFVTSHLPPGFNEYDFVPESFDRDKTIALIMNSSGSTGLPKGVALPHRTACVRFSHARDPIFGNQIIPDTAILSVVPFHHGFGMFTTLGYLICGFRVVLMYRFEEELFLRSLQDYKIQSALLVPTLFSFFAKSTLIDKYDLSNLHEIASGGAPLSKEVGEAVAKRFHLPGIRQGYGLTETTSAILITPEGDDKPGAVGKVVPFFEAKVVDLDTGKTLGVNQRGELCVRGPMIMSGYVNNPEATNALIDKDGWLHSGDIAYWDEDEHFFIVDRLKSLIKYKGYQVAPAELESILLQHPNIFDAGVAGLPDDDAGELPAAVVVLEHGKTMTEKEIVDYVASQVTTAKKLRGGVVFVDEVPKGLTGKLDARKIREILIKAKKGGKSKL
Sequence of Follistatin (Homo sapiens) (P19883 whole entry, looked up): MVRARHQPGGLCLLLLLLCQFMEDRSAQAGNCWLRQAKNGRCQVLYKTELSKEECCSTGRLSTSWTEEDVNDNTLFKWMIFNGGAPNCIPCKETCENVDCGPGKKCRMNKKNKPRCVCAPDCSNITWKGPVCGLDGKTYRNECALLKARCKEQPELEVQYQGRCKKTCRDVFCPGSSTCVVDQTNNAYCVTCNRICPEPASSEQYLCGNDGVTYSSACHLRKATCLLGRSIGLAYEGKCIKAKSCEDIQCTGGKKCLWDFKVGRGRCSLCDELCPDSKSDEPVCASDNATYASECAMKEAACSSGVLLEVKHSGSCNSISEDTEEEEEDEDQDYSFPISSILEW
Sequence of Fibroblast growth factor 2 (Homo sapiens) (P09038 whole entry, looked up): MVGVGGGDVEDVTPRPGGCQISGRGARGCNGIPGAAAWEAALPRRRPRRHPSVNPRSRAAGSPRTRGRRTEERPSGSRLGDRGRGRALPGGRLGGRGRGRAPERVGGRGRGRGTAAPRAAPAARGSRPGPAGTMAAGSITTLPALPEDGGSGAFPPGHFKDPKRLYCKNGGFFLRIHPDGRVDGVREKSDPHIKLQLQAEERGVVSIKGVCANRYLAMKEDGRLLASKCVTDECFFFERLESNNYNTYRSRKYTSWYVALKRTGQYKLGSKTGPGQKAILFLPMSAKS

For the compound `C[C@H]1CC[C@H]2C(=O)OC(COc3ccc(C(C)(C)C)cc3)CN2[C@@H]1c1ccc(Br)cc1` (stereo not given in full), the composite z-score was 0.148 in [1]; 1.15 in assay [2]; 0.29 in assay [3]; 0.819 in [4]; 0.312 in assay [5]; 0.118 in [6]. Also, the composite z-score worked out at 0.334 in the assay with Lefty1 and 0.264 in assay [8]. Further, the z-score in [7] is 1.28; in [9], -1.37 (inactive).
In the case of `COc1ccc(-c2cnnc(CCCn3ccnc3-c3ccccc3)n2)cc1`, the composite z-score came to 1.39 in assay [1]; 0.538 in assay [2]; 0.107 in assay [3]; 0.747 in assay [4]; 0.836 in [5]; 0.475 in assay [6]. Also, the composite z-score in the assay with Lefty1 stood at 0.592; in [8] it was 0.138. Besides, the values for the z-score in assay [7] and in assay [9] were 0.787 and 0.313 (inactive), respectively.
In the case of `COC(=O)CC=C1c2ccccc2[C@H](OC)[C@H]1C`, the composite z-score is -0.706 in assay [1]; -0.352 in [2]; -0.102 in [3]; -0.479 in assay [4]; -0.0211 in assay [5]; 0.621 in assay [6]. The composite z-score in the assay on Lefty1 is 0.338; in assay [8], -0.488. Moreover, the z-score in [7] was -0.612; in assay [9], 0.469 (inactive).
Take `CON=C(C)CCN1CCCCc2nc(C)c(C)cc21`: the composite z-score was 0.229 in assay [1]; -0.27 in assay [2]; 0.145 in assay [3]; 0.582 in assay [4]; 0.925 in [5]; 0.644 in assay [6]. Besides, the composite z-score amounted to 1.05 in the assay with Lefty1 and 0.495 in assay [8]. The z-score was 1.19 in assay [7] and -0.518 (inactive) in [9].
`C=C(C)C(=O)OC[C@H]1CN2[C@@H](CC[C@@H](C)[C@@H]2c2ccc(Br)cc2)C(=O)O1`: the composite z-score in assay [1] is 2.44; in [2], 0.0456; in [3], -0.174; in assay [4] it was -0.613; in assay [5], 0.489; in [6], 0.108. In addition, the composite z-score is 0.264 in the assay on Lefty1 and -0.034 in assay [8]. Moreover, the values for the z-score in assay [7] and in assay [9] were 0.47 and -2.88 (inactive), respectively.
As to `CCOC(=O)[C@H](Cc1ccccc1)NC(=O)CCC1CC(OC(=O)NCc2cccc3ccccc23)CC2(CCCC(COC(=O)NCCOc3ccccc3)O2)O1` (stereo not given in full), the composite z-score was 1.39 in [1]; 1.01 in assay [2]; 0.227 in assay [3]; 0.725 in assay [4]; 0.485 in assay [5]; 0.279 in [6]. Further, the composite z-score in the assay on Lefty1 was determined as 0.573; in assay [8], 0.268. Also, the z-score in assay [7] was -0.16; in assay [9], 1.13 (inactive).
As to `COC(=O)[C@H](C)NC(=O)CCC1CC(OC(=O)NCc2cccc3ccccc23)CC2(CCCC(COC(=O)NCc3cccc(C(F)(F)F)c3)O2)O1` (stereo not given in full), the composite z-score in assay [1] amounted to 1.12; in assay [2] it was 0.818; in assay [3], 0.0625; in assay [4], 0.83; in assay [5] it was 0.928; in assay [6], 0.657. The composite z-score came to 0.526 with Lefty1 and 0.48 in assay [8]. Besides, the z-score was 1.43 in [7] and -0.552 (inactive) in [9].
On to `CCOC(=O)[C@H](CC(C)C)NC(=O)CCC1CC(OC(=O)NCc2ccc3c(c2)OCO3)CC2(CCCC(COC(=O)NCCOC)O2)O1` (stereo not given in full), for which the composite z-score in [1] is 0.418; in assay [2], 0.758; in assay [3], -0.379; in assay [4], 0.942; in assay [5], 0.589; in assay [6] it was 0.725. Also, the composite z-score amounted to 0.847 in the assay with Lefty1 and 0.609 in assay [8]. Besides, the figures for the z-score in assay [7] and in [9] were -0.119 and 0.713 (inactive), respectively.
Consider `CCc1cc2c(nc1CC)CCN(CCC(C)=NOC(C)CN1CCCCc3nc(C)c(C)cc31)C2` (stereo not given), for which the composite z-score in assay [1] is 0.575; in assay [2] it was 1.18; in assay [3] it was -0.048; in assay [4] it was 0.874; in assay [5] it was 1.18; in [6] it was 0.557. The composite z-score amounted to 0.979 in the assay on Lefty1 and 0.439 in assay [8]. Besides, the values for the z-score in [7] and in [9] were 2.45 and -0.0579 (inactive), respectively.
On to `CN1CCc2nc(-c3ccccc3)c(-c3ccccc3)cc2C1`, for which the composite z-score in assay [1] amounted to 0.532; in assay [2], 0.26; in [3], 0.163; in [4] it was 0.547; in assay [5], 0.397; in assay [6], 0.325. The composite z-score in the assay with Lefty1 was 0.256; in assay [8] it was -0.0097. Further, the z-score in [7] was 0.0181; in assay [9] it was -0.133 (inactive).
In the case of `COc1ccc(O[C@H]2C=C[C@@H](c3ccccc3)O[C@@H]2CO)cc1`, the composite z-score is -0.457 in assay [1]; -0.145 in assay [2]; -0.363 in assay [3]; -0.0957 in assay [4]; 0.36 in assay [5]; 0.363 in assay [6]. The composite z-score in the assay on Lefty1 is 0.479; in assay [8] it was -0.126. Also, the z-score in assay [7] is 0.319; in [9] it was -0.162 (inactive).
